# Reference: PubChem BioAssay AID504635 (The Scripps Research Institute Molecular Screening Center, 2011)
# The other results are listed elsewhere or left out. Unmarked numbers belong to inactive results. Cut-off read from the data, not from the text of the source: active = inhibition above about 18%; inactive = the rest.
# Molecular target: Troponin I, cardiac muscle (Homo sapiens) + Troponin T, cardiac muscle (Homo sapiens) + Troponin C, slow skeletal and cardiac muscles (Homo sapiens) (UniProt P19429+P45379+P63316)
# Experiment: cardiac RTF calcium sensitivity inhibitors, confirmation, biochemical, fluorescence readout (AID 504635)
# Conditions: reconstituted cardiac thin filaments, at 7.15 µM, active compounds read high
smiles,measurement,value
COC1=C[C@@H]2[C@@H]3Cc4ccc(OC)c(O)c4[C@]2(CCN3C)CC1=O,inhibition,-1.97%
